# Only some compounds are listed: those with a hit (about 2.4% of all), similar ones and a draw of the others.
# D2 antagonist: antagonizes the human D2 dopamine receptor | HEK293 TREx D2 cells, calcium flux, dopamine EC80 | P14416 | inhibition, % at 10 µM | 2% of 340,000 active; in the data active = inhibition above about 30%; inactive = below that, where a call was filed; note: 0% is about no effect
# Target sequence (P14416 whole entry, looked up): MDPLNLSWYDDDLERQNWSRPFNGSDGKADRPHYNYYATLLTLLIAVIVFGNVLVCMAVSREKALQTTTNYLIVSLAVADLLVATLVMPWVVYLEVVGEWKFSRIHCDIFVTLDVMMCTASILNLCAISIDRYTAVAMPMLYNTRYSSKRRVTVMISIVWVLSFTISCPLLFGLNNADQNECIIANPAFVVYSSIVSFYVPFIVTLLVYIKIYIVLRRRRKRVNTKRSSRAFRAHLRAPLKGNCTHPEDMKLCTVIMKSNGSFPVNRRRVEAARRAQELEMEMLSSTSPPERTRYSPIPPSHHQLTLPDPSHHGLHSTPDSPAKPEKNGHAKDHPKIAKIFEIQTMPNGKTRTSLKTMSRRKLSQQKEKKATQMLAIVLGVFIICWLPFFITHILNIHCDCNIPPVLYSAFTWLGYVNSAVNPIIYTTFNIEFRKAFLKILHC
#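 Antagonism is scored as inhibition of an EC80 dopamine-evoked calcium signal in a force-coupled, tetracycline-inducible HEK293 T-REx D2 line, with compound present 180 s before agonist.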
# D2 PAM-1: D2 dopamine receptor (human) potentiation; HEK293 T-REx D2, calcium flux, EC20 dopamine potentiation; potentiation, % at 10 µM; 0.34% of 340,000 active;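 active = potentiation over 3 SD above the plate norm, cut at about 30% in these data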; note: 0% is about no effect
#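 Cells plated with tetracycline inducer and held overnight at 30 C; calcium dye loaded 30–90 min at room temperature; baseline taken, compound added and read 180 s; EC20 dopamine then added and read 180 s.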
# D2 ag-1: activates the human D2 dopamine receptor. AID 485358. 0.53% of 340,000 active. P14416. HEK293 T-REx D2 cells, calcium flux agonist mode. activation, % at 2 µM;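 active = activation over 3 SD above normal in the single-dose calcium agonist read, cut at about 30% in these data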; note: 0% is about no effect
#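 Tetracycline-induced HEK293 T-REx cells with force-coupled D2 receptor, plated overnight at 30 C, loaded with no-wash calcium dye. After a 10 s baseline, compound was pin-added and calcium flux read kinetically for 180 s; calcium rises flagged agonists.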
# D2 PAM-2: potentiates the human D2 dopamine receptor allosterically. DiscoveRx D2 beta-arrestin cells, luminescence, 90 min; 100% = 57 uM dopamine signal. potentiation, % (no concentration beside the values). 0.23% of 360,000 active; in the data active = potentiation above about 50%
#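 PathHunter beta-arrestin assay in DiscoveRx D2 cells. Compounds were added with an EC20 of dopamine (50 nM final) for 90 min at 37 deg C. Luminescence was read 1 h after detection reagent, with 57 uM dopamine as the EC100 control.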
# D2 ag-2: human D2 receptor agonism in beta-arrestin assay; 0.084% of 360,000 active; activation, % (no concentration beside the values); DiscoveRx PathHunter D2 beta-arrestin, luminescence, 90 min; 100% = 57 uM dopamine signal; AID 624465; in the data active = activation above about 40%
#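 Agonist mode: compounds alone added to overnight-plated D2 PathHunter cells for 90 min at 37 C, with 57 uM final dopamine (EC100) defining full response. Beta-arrestin recruitment detected by chemiluminescent reagent, read after 1 h at ambient temperature.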
# An asterisk follows results filed as active; ? = inconclusive; / = no result shown.
SMILES,D2 antagonist,D2 PAM-1,D2 ag-1,D2 PAM-2,D2 ag-2
COc1cc(Cl)cc2c1Sc1ccccc1/C2=C/CCN(C)C,63.2*,-22.9,-2.4,-33.9,-4.0
Cc1ccc(NC(=O)C2CCCN(c3cnccn3)C2)cc1Cl (stereo not given),/,-9.0,-1.3,/,/
CCOc1cc(C(=O)N2CC(=O)Nc3ccc(F)cc3C2c2ccccc2)cc(OCC)c1OCC (stereo not given),/,-15.2,-0.2,/,/
Cc1ccc(CN2CCC(c3cc(-c4cccs4)n[nH]3)CC2)cc1,69.9*,-21.0,1.1,-18.1,1.3
COCc1cc(CN2CCN(CCCc3ccccc3)C(CCO)C2)ccc1OC (stereo not given),7.8,-7.2,1.0,-11.9,-1.6
CSc1nsc(SCC(=O)Nc2ccc(C(C)=O)cc2)n1,-18.4,6.9,-0.1,-8.3,-0.1
COc1cc2cnc(-c3ccccc3)c(-c3cccc(C(F)(F)F)c3)c2cc1OC,-2.0,1.3,-0.6,161.6*,?
CCc1nnc(NC(=O)c2ccc(S(=O)(=O)N3CCCC(C)C3)cc2)s1 (stereo not given),0.0,34.8*,-0.8,-2.9,-2.1
O=C(COC(=O)c1ccc2[nH]c3c(c2c1)CCCC3)Nc1ccccc1Cl,0.0,6.9,-0.7,-5.5,-2.2
COC(CNC(=O)c1cccc2c1C(=O)N(Cc1cccnc1)C2)OC,-4.2,0.1,-1.6,-23.9,-4.8
Cc1ccc(CN2C3CCCC2CC(NC(=O)c2ccc(C)cc2)C3)cc1 (stereo not given),74.5*,-26.4,-1.8,-20.1,2.7
CCOc1ccc(OCC)c(NC(=O)Cn2ncc3c4ccccc4n(Cc4ccccc4)c3c2=O)c1,/,0.9,0.1,/,/
Cc1cccc(C(=O)NC(=S)N2CCc3ccccc3C2)c1,8.6,7.2,0.7,-16.9,-4.5
Cn1nnc2cc(C(=O)N3CCC(c4ccccc4)C3)ccc21 (stereo not given),11.5,103.3*,1.6,-19.6,-2.3
O=S(=O)(c1ccc(SCCOc2cccc(Br)c2)nc1)N1CCCC1,42.3*,-2.7,0.2,-29.1,-2.0
CC(C)Cn1c(SCc2nc3ccccc3c(=O)[nH]2)nc2ccccc2c1=O,-5.3,35.6*,-0.1,3.8,-2.7
COc1ccc(NC(=O)C(=O)NCCN2CCN(C(=O)c3ccc(C)cc3)CC2)cc1,46.0*,-21.6,-1.7,-22.3,0.1
CC(O)(c1cccnc1)c1nc(-c2ccc3ccccc3c2)cs1 (stereo not given),/,/,/,-9.8,6.9
Cc1ccc(-c2cc(C(F)F)nc(NCc3cccnc3)n2)cc1,1.4,42.0*,0.7,-22.9,-2.1
O=C(NCCCN1CCCC1=O)c1ccc([N+](=O)[O-])s1,-3.3,-2.0,-0.3,-9.5,7.7
C/C(=N\NC(=O)c1cccnc1)c1cc(C)oc1C,33.5*,-6.7,2.1,-8.2,-2.8
COc1ccccc1NC(=O)N(C)C[C@@H]1OCc2cnnn2CCCC(=O)N([C@@H](C)CO)C[C@@H]1C,/,/,/,7.1,-9.1
Cc1nn(-c2ccccc2)c(N)c1C(O)(CSc1nccn1C)C(F)(F)F (stereo not given),37.5*,-0.2,-0.1,5.6,-0.5
Cc1ccc(CNc2nc3cc(-c4ccccc4)sc3c(=O)n2C)c(C)c1,/,/,/,-3.5,52.8*
Cc1ccc(S(=O)(=O)Nc2ccc3c(c2)nc(CCN2CCCC2)n3C)cc1,39.5*,-5.1,-1.2,-27.7,-2.3
COc1ccc(-c2csc(NCc3ccco3)n2)cc1,-9.7,8.3,-0.3,-9.3,-5.7
CCOC(=O)C1=CN(CC2CCCO2)C=C(C(=O)OCC)C1c1ccccc1C(F)(F)F (stereo not given),3.2,11.7,-0.5,-11.4,-2.5
Cc1ccccc1C(=O)NC1CCN(C(=O)N2CCOCC2)CC1,12.4,35.7*,0.0,-3.2,-1.0
CC(=O)Nc1ccc(N2Cc3ccccc3C2)cc1,-2.2,0.9,1.3,51.6*,7.3
O=C(O)CC/C(=N\Nc1ccc(S(=O)(=O)N2CCCC2)cc1[N+](=O)[O-])c1cccs1,-2.1,11.9,1.2,-16.5,-3.6

# Bioassay records deposited in PubChem by National Center for Advancing Translational Sciences (NCATS).
